Assay results taken from PubChem BioAssay.

Test: Plasmodium falciparum growth inhibition, primary screen, strain 3D7, DAPI fluorescence, 100 nL (AID 1184);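 further: parasites grown inside human red blood cells in medium with human serum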
Conditions: P. falciparum 3D7 growth, 3 d, higher = more signal

SMILES	z-score
NC(=O)[C@@]1(Cc2ccccc2)COC(c2ccc(OCCCO)cc2)=N1	0.0597
CCOC(=O)C[C@H]1[C@H](OC(=O)c2ccc(C(=O)c3ccccc3)cc2)[C@@H](NC(=O)c2ccc3ccccc3n2)c2cc(OCCCO)ccc2N1C(=O)Cc1ccc(OC)cc1	-2.69
COC(=O)[C@@H]1N=C(c2ccc(OCCCO)cc2)O[C@@H]1c1ccccc1	-0.641
CCOc1cc(C(O)C2C=CC3C(=O)NC(=O)C3N2Nc2ccc(Cl)cc2Cl)ccc1O (stereo not given)	0.0361
CCOC(=O)C=Cc1cccc(C)c1O	-1.44
COC(=O)[C@@]1(Cc2ccc(OC)cc2)[C@H]2c3cc(C(=O)N4CCCC4)n(CCO)c3C[C@H]2CN1C(=O)c1ccccc1	-1.72
CC1=C2[C@@H](CCc3ccccc3)OB(O)C[C@@H]2[C@@H]2C(=O)N(Cc3ccccc3)C(=O)[C@@H]2C1	1.62
C=CC[C@@H](OC(=O)Nc1ccc(SC)cc1)c1ccc(O)c(F)c1	-0.671
COCCCNC(=O)[C@@]1(CCC(=O)OC(C)(C)C)N=C(c2ccc(OCCCO)cc2)O[C@H]1c1ccccc1N=[N+]=[N-]	-2.39
CCOC(=O)C[C@H]1[C@H](OC(=O)c2cc3ccccc3oc2=O)[C@@H](NC(=O)CC(C)C)c2cc(OCCCO)ccc2N1C(=O)c1ccc2ccccc2n1	-0.533
Cc1ccc(C(C)CC(O)C2C=CC3C(=O)N(c4ccccc4)C(=O)C3N2Nc2ccccc2)o1 (stereo not given)	-0.54
CN(C)c1ccc(C(O)C2C=CC3C(=O)NC(=O)C3N2Nc2ccccn2)cc1 (stereo not given)	0.597
CCCCN1CC=CC23O[C@@H]4/C=C\CCCOC(=O)C4[C@H]2C(=O)N(CCO)[C@@H]3C1=O (stereo not given in full)	-1.09
COc1ccc([Si](C)(C)[C@@H]2[C@@H](CCO)O[C@]3(C(=O)N(Cc4ccccc4)c4ccc(N5C(=O)c6cccc7cccc5c67)cc43)[C@H]2C)cc1	-2.76
Oc1ccc2cc[n+](Cc3cc4c(cc3Br)OCO4)cc2c1	0.0298
CCCNC(=O)[C@@H]1c2ccccc2C(=O)N(Cc2ccc(OC(F)(F)F)cc2)[C@H]1c1ccc(CO)cc1	-0.997
COCCOC(=O)N1C(=O)[C@@]2(c3cc(C#CC4=CCCCC4)ccc31)[C@H](c1ccccc1OCCO)N1[C@H](c3ccccc3)[C@H](c3ccccc3)OC(=O)[C@H]1[C@@H]2C(=O)NC[C@H](O)c1ccccc1	-1.93
O=C1N(CCS(=O)(=O)c2ccccc2)c2ccccc2[C@H]2OC(c3ccc(OCCCO)cc3)=N[C@@]12Cc1ccccc1	-1.92

SMILES	z-score
[N-]=[N+]=Nc1ccccc1C[C@]1(C(=O)NCCN2CCOCC2)COC(c2ccc(OCCCO)cc2)=N1	-1.06
C=CC[C@@]1(C(=O)NCCCOC)N=C(c2ccc(OCCCO)cc2)O[C@@H]1c1ccccc1N=[N+]=[N-]	-2.29
COC(=O)C1=CC(CCCO)=CC(c2ccc(CN3CCCC3)cc2)N(Cc2cccc(OC(F)(F)F)c2)C=C1C(=O)OC (stereo not given)	-2.09
CCCC=C(CCC)[C@@H](NC(=O)c1cccs1)c1ccc(C(=O)OC)cc1	-0.417
CC1=C2[C@@H](CCc3ccccc3)OB(O)C[C@@H]2[C@@H]2C(=O)N(C)C(=O)[C@@H]2C1	0.278
COCCOC(=O)N1C(=O)[C@@]2(c3cc(C#CC4(O)CCCCCC4)ccc31)[C@H](c1ccc(O)cc1)N1[C@H](c3ccccc3)[C@H](c3ccccc3)OC(=O)[C@H]1[C@@H]2C(=O)N1CCN(c2ncccn2)CC1	-1.99
COC(=O)[C@@]1(Cc2ccc(F)cc2)[C@H]2c3cc(C(=O)N(C)C)n(Cc4ccc(OC(F)(F)F)cc4)c3C[C@H]2CN1C(=O)c1ccccc1	0.595
C=CCNC(=O)[C@H]1[C@@H]2C(=O)O[C@@H](c3ccccc3)[C@@H](c3ccccc3)N2[C@@H](c2ccccc2OCCO)[C@]12C(=O)N(C(=O)OCCOC)c1ccc(C#CC3(O)CCCCCC3)cc12	-2.15
C=C(COC)/C(=C/C[C@H](OC(=O)c1ccncc1)c1ccccc1OCCO)c1cc(C(=O)OC)ccc1OC	-2.95
CC(C)c1ccc(NN2C(C(O)c3ccc(C#N)cc3)C=CC3C(=O)N(c4ccccc4)C(=O)C32)cc1 (stereo not given)	0.109
CC(C)NC(=O)[C@@]1(c2ccc([N+](=O)[O-])cc2)CC(=O)N(C2CCCCC2)[C@@H]1c1ccc(CO)cc1	-0.385
CCOC(=O)C[C@H]1[C@H](OC(=O)Cc2ccc3c(c2)OCO3)[C@@H](NC(=O)c2ccc3ccccc3n2)c2cc(OCCCO)ccc2N1C(=O)c1ccccc1	-1.03
O=c1cccc(-c2ccc([N+](=O)[O-])cc2)o1	-0.799
CC(C)N1C(=O)C[C@@](C(=O)O)(c2ccc([N+](=O)[O-])cc2)[C@H]1c1ccc(CO)cc1	-0.352
CCCCCCCCCC(O)C1C=CC2C(=O)N(c3ccccc3)C(=O)C2N1Nc1cc(OC)c(OC)c(OC)c1 (stereo not given)	-0.412
COC(=O)[C@@]1(Cc2ccc(OC)cc2)[C@H]2c3cc(C(=O)N(C)C)n(Cc4ccc(C)o4)c3C[C@H]2CN1C(=O)c1ccccc1	-0.952
[N-]=[N+]=Nc1ccccc1C[C@]1(C(=O)NCC(O)CO)COC(c2ccc(OCCCO)cc2)=N1 (stereo not given in full)	-1.57
